Data as given in PubChem BioAssay (NCATS).
Several values for one entry are separate records, joined by “and”; a condition that tells them apart may be missing. Equal values may be shown once. Inconclusive results are not listed. Where a call stands in place of a potency, no number is given. A number with no mark means an inactive call. Activity calls are given as the source filed them. Calls follow the shape of the dose curve; as a rule, active = well fitted inhibition curve with a large enough effect; inconclusive = small, poorly fitted or top-dose-only effect; inactive = no such curve, though single readings can be large or run the other way.

Experiment: Primary qHTS for inhibitors of nuclear receptor binding SET domain protein 2 (NSD2) in an RCH-ACV wild type WT cells (2C) (AID 1645877); also: nearly all actives have a fitted effect of over 70% in size
Settings: RCH-ACV (leukaemia line) NSD2 WT (2C) viability, CellTiter-Glo, 72 h; series mostly up to 44.9 µM
Potency is read from the fitted curve at half-maximal effect.

SMILES | Potency | outcome | activity change, negative = cell killing
COC(=O)C1=C[C@@H](O)[C@@H](O)[C@H](O[C@@H]2O[C@H](COC(=O)/C=C/c3ccccc3)[C@@H](O)[C@H](O)[C@H]2O)C1 | inactive |  | 
O=C(/C=C/c1ccc(O)cc1)O[C@H]1[C@@H]2C=CO[C@@H](O[C@@H]3O[C@H](CO)[C@@H](O)[C@H](O)[C@H]3O)[C@@H]2[C@@]2(CO)O[C@@H]12 | inactive |  | 
O=C(O)C[C@H](O)C[C@H](O)/C=C/c1c(C2CC2)nc2ccccc2c1-c1ccc(F)cc1 | 1.83 µM (active) and 934 nM (active) |  | 
CC1(C(=O)O)CCCC2(C)C1CCC13CC(CCC21)C1(CO)OC31 (stereo not drawn) | inactive |  | 
OC[C@H]1O[C@@H](OCCc2ccc(O)cc2)[C@H](O)[C@@H](O)[C@@H]1O | inactive |  | 
CC(=O)OC[C@]12[C@H](OC(C)=O)C(=O)[C@@H]3[C@@H](OC(C)=O)[C@@]14O[C@@]3(C)COC(=O)c1cccnc1[C@@H](C)[C@H](C)C(=O)O[C@@H]([C@H](OC(C)=O)[C@@H]2OC(C)=O)[C@]4(C)O | inactive |  | 
CCCCCCc1cccc(NC(=O)[C@H](N)CCP(=O)(O)O)c1 |  | inactive [at 9.23 µM] | 
COc1cc(O[C@@H]2O[C@H](CO)[C@@H](O)[C@H](O)[C@H]2O)c(CCC(=O)OC[C@H]2O[C@@H](Oc3cc(OC)c(C4OC(=O)C(C)(O)C4O)cc3CCC(=O)O)[C@H](O)[C@@H](O)[C@@H]2O)cc1C1OC(=O)C(C)(O)C1O (stereo partly drawn) |  |  | -6.02% [at 9.23 µM]
CC(C(=O)O)C1CCC2(C)C3C(=O)C=C4C(CCC(=O)C4(C)C)C3(C)CCC12C (stereo not drawn) | inactive |  | 
CCC(CCO[C@@H]1O[C@H](CO[C@H]2OC[C@](O)(CO)[C@H]2O)[C@@H](O)[C@H](O)[C@H]1O)C(C)(C)O (stereo partly drawn) | inactive |  | 
O=C(/C=C/c1c(C(=O)O)[nH]c2cc(Cl)cc(Cl)c12)Nc1ccccc1 | inactive |  | 
C[C@@H](OC(=O)/C=C/c1ccc(O)cc1)C1=C[C@]2(C=C[C@@H]3C(C(=O)O)=CO[C@@H](O[C@@H]4O[C@H](CO[C@@H]5O[C@H](CO)[C@@H](O)[C@H](O)[C@H]5O)[C@@H](O)[C@H](O)[C@H]4O)[C@@H]32)OC1=O | inactive |  | 
COc1ccc(C(OC2OC(CO)C(O)C(O)C2O)C(C)O)cc1 (stereo not drawn) | inactive |  | 
COC(=O)C[C@@H]1C(C(=O)O)=CO[C@@H](O[C@@H]2O[C@H](CO)[C@@H](O)[C@H](O)[C@H]2O)/C1=C\COC(=O)/C=C\c1ccccc1 | inactive |  | 
CC(C)(O)CNc1nc(Nc2ccnc(C(F)(F)F)c2)nc(-c2cccc(C(F)(F)F)n2)n1 | 20.9 µM (active) |  | 
COc1cc(C2Oc3c(OC)cc(CCCO[C@@H]4O[C@H](CO)[C@@H](O)[C@H](O)[C@H]4O)cc3C2CO)ccc1O (stereo partly drawn) | inactive |  | 
CCC[C@@H]1C[C@@H](C(=O)N[C@H](C(C)Cl)[C@H]2O[C@H](SC)[C@H](O)[C@@H](O)[C@H]2O)N(C)C1 (stereo partly drawn) | inactive |  | 
CN1C(=O)N[C@@H](Cc2c[nH]c3c(Cl)cccc23)C1=O | inactive |  | 
